# Source: PubChem BioAssay (EPA / NIEHS)
# Active and inactive are the calls of the source. How the source made its calls: active means hit-call score of the fitted dose curve at least 0.9, where 1 is the maximum; inactive means score below 0.9.
# Key:
# Conditions in all cases: mRNA level, 48 h; actives raise or lower the signal
# [1] = read-out: Ezrin (EZR), EZR (gene 7430); test: LTEA_HepaRG_EZR: Life Technologies and Expression Analysis (LTEA) Assay for Ezrin (EZR) using HepaRG (AID 2283491)
# Outline: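 Gain or loss of EZR mRNA is scored relative to 0.5% DMSO in human HepaRG cultures treated 48 h with test chemicals in duplicate, eight half-log concentrations from 100 uM.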
# [2] = read-out: Cytochrome P450 3A7 (Homo sapiens) (UniProt P24462); test: LTEA_HepaRG_CYP3A7: Life Technologies and Expression Analysis (LTEA) Assay for CYP3A7 using HepaRG (AID 2283492)
# Outline: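 CYP3A7 transcript measured by qRT-PCR (ACTB, GAPDH, POLR2A normalization) after 48 h chemical exposure of HepaRG cells in duplicate. Eight half-log concentrations, maximum 100 uM, 0.5% DMSO vehicle; bidirectional curve fitting against DMSO baseline.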
# [3] = read-out: CYP3A5 (gene 1577); test: LTEA_HepaRG_CYP3A5: Life Technologies and Expression Analysis (LTEA) Assay for CYP3A5 using HepaRG (AID 2283493)
# Outline: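 HepaRG cells, plated 48 h then in serum-free induction medium, dosed in duplicate for 48 h with eight half-log concentrations up to 100 uM in 0.5% DMSO. Gene mRNA by Fluidigm TaqMan qRT-PCR, normalized to ACTB, GAPDH, POLR2A.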
# [4] = read-out: Cytochrome P450 4A22 (Homo sapiens) (UniProt Q5TCH4); test: LTEA_HepaRG_CYP4A22: Life Technologies and Expression Analysis (LTEA) Assay for Cytochrome P450 4A22 (CYP4A22) using HepaRG (AID 2283495)
# Outline: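 Gene expression measured by qRT-PCR against three housekeeping genes (ACTB, GAPDH, POLR2A), with gain or loss fitted relative to 0.5% DMSO vehicle. HepaRG cultures received 48 h chemical treatment, top concentration 100 uM, half-log steps, duplicate wells.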
# [5] = read-out: Cytochrome P450 7A1 (Homo sapiens) (UniProt P22680); test: LTEA_HepaRG_CYP7A1: Life Technologies and Expression Analysis (LTEA) Assay for Cytochrome P450 7A1 (CYP7A1) using HepaRG (AID 2283496)
# Outline: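 HepaRG cells plated 48 h, then switched to serum-free induction medium and exposed in duplicate for 48 h to 8-point half-log series from 100 uM in 0.5% DMSO. CYP7A1 mRNA by qRT-PCR (TaqMan), normalized to ACTB/GAPDH/POLR2A; bidirectional fit versus DMSO.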
# [6] = read-out: Glutathione S-Transferase (GSTA2), GSTA2 (gene 2939); test: LTEA_HepaRG_GSTA2: Life Technologies and Expression Analysis (LTEA) Assay for Glutathione S-Transferase (GSTA2) using HepaRG (AID 2283497)
# Outline: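 Human HepaRG cells, plated 48 h, then exposed in serum-free induction medium for 48 h to eight half-log concentrations up to 100 uM in 0.5% DMSO, duplicate. GSTA2 mRNA by qRT-PCR, normalized to ACTB/GAPDH/POLR2A; bidirectional fit versus DMSO.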
# [7] = read-out: Glutamate-cysteine ligase catalytic (GCLC), GCLC (gene 2729); test: LTEA_HepaRG_GCLC: Life Technologies and Expression Analysis (LTEA) Assay for Glutamate-cysteine ligase catalytic (GCLC) using HepaRG (AID 2283498)
# Outline: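 Differentiated human HepaRG cells, plated 48 h then switched to serum-free induction medium, were exposed in duplicate for 48 h to 8 half-log concentrations topping at 100 uM in 0.5% DMSO. GCLC mRNA was quantified by qRT-PCR against ACTB, GAPDH and POLR2A.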
# [8] = read-out: growth arrest and DNA damage 45 (GADD45G), GADD45G (gene 10912); test: LTEA_HepaRG_GADD45G: Life Technologies and Expression Analysis (LTEA) Assay for growth arrest and DNA damage 45 (GADD45G) using HepaRG (AID 2283499)
# Outline: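 GADD45G transcript level by qRT-PCR (housekeeping-normalized: ACTB, GAPDH, POLR2A) after 48 h chemical treatment of a single HepaRG lot in serum-free induction medium; eight-point half-log series up to 100 uM in 0.5% DMSO, duplicates, up- or down-regulation scored.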
# [9] = read-out: Glutathione S-transferase M3 (GSTM3), GSTM3 (gene 2947); test: LTEA_HepaRG_GSTM3: Life Technologies and Expression Analysis (LTEA) Assay for Glutathione S-transferase M3 (GSTM3) using HepaRG (AID 2283501)
# Outline: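 GSTM3 transcript levels came from Fluidigm TaqMan qRT-PCR normalized to three housekeeping genes, fitted in both directions against DMSO. HepaRG cultures received chemicals for 48 h in serum-free induction medium (0.5% DMSO), 8 half-log concentrations up to 100 uM, duplicate.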
# [10] = read-out: Heat shock 70 kDa protein 1 (HSPA1A), gene 3303; test: LTEA_HepaRG_HSPA1A: Life Technologies and Expression Analysis (LTEA) Assay for Heat shock 70 kDa protein 1 (HSPA1A) using HepaRG (AID 2283502)
# Outline: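 Human HepaRG cells in serum-free induction medium were exposed in duplicate for 48 h to 8 half-log concentrations, highest 100 uM, in 0.5% DMSO. HSPA1A mRNA read by TaqMan qRT-PCR, normalized to ACTB, GAPDH, POLR2A, fitted bidirectionally against DMSO.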
# [11] = read-out: Hypoxia-inducible factor 1-alpha (Homo sapiens) (UniProt Q16665); test: LTEA_HepaRG_HIF1A: Life Technologies and Expression Analysis (LTEA) Assay for Hypoxia-inducible factor 1 (HIF1A) Trancription factor using HepaRG (AID 2283503)
# Outline: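 Differentiated HepaRG cells in serum-free induction medium exposed 48 h, in duplicate, to 8-point half-log series from 100 uM in 0.5% DMSO. HIF1A mRNA measured by TaqMan qRT-PCR, normalized to ACTB/GAPDH/POLR2A, fitted bidirectionally versus DMSO.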
# [12] = read-out: 3-Hydroxy-3-Methylglutaryl-CoA Synthase 2 (HMGCS2), HMGCS2 (gene 3158); test: LTEA_HepaRG_HMGCS2: Life Technologies and Expression Analysis (LTEA) Assay for 3-Hydroxy-3-Methylglutaryl-CoA Synthase 2 (HMGCS2) using HepaRG (AID 2283504)
# Outline: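 Readout is HMGCS2 transcript by qRT-PCR, housekeeping-normalised (ACTB/GAPDH/POLR2A) and fitted bidirectionally against 0.5% DMSO. Differentiated HepaRG cells received chemicals 48 h, duplicate wells, eight half-log concentrations topping at 100 uM.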
# [13] = read-out: HGF (gene 3082); test: LTEA_HepaRG_HGF: Life Technologies and Expression Analysis (LTEA) Assay for Hepatocyte Growth Facto (HGF) using HepaRG (AID 2283505)
# Outline: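 HGF transcript was quantified by TaqMan qRT-PCR against three housekeeping genes after 48 h treatment of HepaRG cells. Exposure ran in duplicate over eight half-log steps topping at 100 uM in 0.5% DMSO vehicle.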
# [14] = read-out: Insulin Like Growth Factor 1 (IGF1), IGF1 (gene 3479); test: LTEA_HepaRG_IGF1: Life Technologies and Expression Analysis (LTEA) Assay for Insulin Like Growth Factor 1 (IGF1) using HepaRG (AID 2283506)
# Outline: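 Differentiated HepaRG cells in serum-free induction medium, exposed 48 h in duplicate to 8 half-log concentrations up to 100 uM in 0.5% DMSO. IGF1 mRNA by Fluidigm qRT-PCR, normalised to ACTB, GAPDH and POLR2A.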
# [15] = read-out: Intercellular Adhesion Molecule 1 (ICAM1), ICAM1 (gene 3383); test: LTEA_HepaRG_ICAM1: Life Technologies and Expression Analysis (LTEA) Assay for Intercellular Adhesion Molecule 1 (ICAM1) using HepaRG (AID 2283507)
# Outline: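 ICAM1 transcript levels measured by qRT-PCR, normalized to three housekeeping genes (ACTB, GAPDH, POLR2A), after 48 h chemical exposure of HepaRG cells. Duplicate eight-point half-log series from 100 uM in 0.5% DMSO; gain or loss fitted against vehicle.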
# [16] = read-out: Insulin-like growth factor-binding protein 1 (IGFBP1), IGFBP1 (gene 3484); test: LTEA_HepaRG_IGFBP1: Life Technologies and Expression Analysis (LTEA) Assay for Insulin-like growth factor-binding protein 1 (IGFBP1) using HepaRG (AID 2283508)
# Outline: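 Read-out is qRT-PCR transcript level normalized to three housekeeping genes, fitted in both directions against 0.5% DMSO. Differentiated HepaRG cells received eight half-log concentrations (top 100 uM) in duplicate for 48 h in serum-free induction medium.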
# [17] = read-out: Interleukin 6 Receptor (IL6R), IL6R (gene 3570); test: LTEA_HepaRG_IL6R: Life Technologies and Expression Analysis (LTEA) Assay for Interleukin 6 Receptor (IL6R) using HepaRG (AID 2283510)
# Outline: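 Differentiated HepaRG cells, plated 48 h, then exposed in duplicate for 48 h in serum-free induction medium to 8 half-log concentrations (top 100 uM, 0.5% DMSO). IL6R mRNA measured by TaqMan qRT-PCR, normalized to ACTB/GAPDH/POLR2A; bidirectional fit vs DMSO.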
# [18] = read-out: Fatty Acid-Binding Protein 1 (FABP1), FABP1 (gene 2168); test: LTEA_HepaRG_FABP1: Life Technologies and Expression Analysis (LTEA) Assay for Fatty Acid-Binding Protein 1 (FABP1) using HepaRG (AID 2283494)
# Outline: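 Differentiated human HepaRG cells were exposed in duplicate for 48 h in serum-free induction medium to 8-point half-log concentration series topping at 100 uM in 0.5% DMSO. FABP1 mRNA measured by TaqMan qRT-PCR, normalized to ACTB/GAPDH/POLR2A; bidirectional fit versus DMSO.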
# [19] = read-out: Interleukin 6 (IL6), IL6 (gene 3569); test: LTEA_HepaRG_IL6: Life Technologies and Expression Analysis (LTEA) Assay for Interleukin 6 (IL6) using HepaRG (AID 2283509)
# Outline: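 Differentiated human HepaRG cells, plated 48 h then switched to serum-free induction medium, were exposed in duplicate for 48 h to eight half-log concentrations up to 100 uM in 0.5% DMSO. IL6 mRNA measured by qRT-PCR, normalized to ACTB/GAPDH/POLR2A.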
# [20] = read-out: Glutamate-cysteine ligase regulatory (GCLM), GCLM (gene 2730); test: LTEA_HepaRG_GCLM: Life Technologies and Expression Analysis (LTEA) Assay for Glutamate-cysteine ligase regulatory (GCLM) using HepaRG (AID 2283500)
# Outline: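 Differentiated HepaRG cells exposed 48 h in serum-free induction medium to eight half-log concentrations up to 100 uM (0.5% DMSO). GCLM mRNA by TaqMan qRT-PCR, normalized to ACTB, GAPDH and POLR2A; bidirectional fit versus DMSO.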
# Sequence of Cytochrome P450 3A7 (Homo sapiens) (P24462 whole entry, looked up): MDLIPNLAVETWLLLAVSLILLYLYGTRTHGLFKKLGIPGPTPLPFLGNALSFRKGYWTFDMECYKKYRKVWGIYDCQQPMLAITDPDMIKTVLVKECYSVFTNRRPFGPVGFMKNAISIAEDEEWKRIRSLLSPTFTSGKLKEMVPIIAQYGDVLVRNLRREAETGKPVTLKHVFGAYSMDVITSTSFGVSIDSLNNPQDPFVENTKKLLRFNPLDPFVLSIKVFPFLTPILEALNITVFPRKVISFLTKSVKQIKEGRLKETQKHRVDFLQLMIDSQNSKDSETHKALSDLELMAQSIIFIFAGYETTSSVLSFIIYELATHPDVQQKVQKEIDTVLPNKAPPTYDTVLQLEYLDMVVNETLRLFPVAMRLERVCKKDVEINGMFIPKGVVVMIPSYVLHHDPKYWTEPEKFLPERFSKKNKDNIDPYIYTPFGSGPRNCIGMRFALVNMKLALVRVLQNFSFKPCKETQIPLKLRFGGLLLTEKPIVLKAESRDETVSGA
# Sequence of Hypoxia-inducible factor 1-alpha (Homo sapiens) (Q16665 whole entry, looked up): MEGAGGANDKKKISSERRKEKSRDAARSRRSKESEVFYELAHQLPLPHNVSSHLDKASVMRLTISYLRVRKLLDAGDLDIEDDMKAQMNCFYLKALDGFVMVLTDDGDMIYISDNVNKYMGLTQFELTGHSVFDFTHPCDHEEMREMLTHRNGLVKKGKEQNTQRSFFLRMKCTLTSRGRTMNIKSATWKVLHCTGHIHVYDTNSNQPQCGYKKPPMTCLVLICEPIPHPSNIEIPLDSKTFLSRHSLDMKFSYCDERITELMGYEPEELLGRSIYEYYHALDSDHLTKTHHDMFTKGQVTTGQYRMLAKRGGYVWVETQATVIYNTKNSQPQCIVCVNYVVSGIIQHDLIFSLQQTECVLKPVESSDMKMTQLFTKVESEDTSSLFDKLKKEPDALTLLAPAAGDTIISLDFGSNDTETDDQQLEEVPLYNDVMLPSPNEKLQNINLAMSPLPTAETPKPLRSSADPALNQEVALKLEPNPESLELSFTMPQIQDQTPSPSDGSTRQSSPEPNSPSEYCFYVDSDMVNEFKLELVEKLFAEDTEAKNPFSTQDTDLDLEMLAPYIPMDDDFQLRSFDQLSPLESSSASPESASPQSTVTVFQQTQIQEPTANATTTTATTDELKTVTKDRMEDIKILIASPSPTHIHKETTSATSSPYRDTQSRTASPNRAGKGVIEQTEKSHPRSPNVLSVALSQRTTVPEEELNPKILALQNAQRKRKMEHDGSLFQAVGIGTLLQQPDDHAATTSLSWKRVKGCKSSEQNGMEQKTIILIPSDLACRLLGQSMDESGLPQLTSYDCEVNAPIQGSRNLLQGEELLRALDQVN
smiles,measurement,setting,value
Cc1c(-c2cccnc2)c2ccccc2n1CCCCC(=O)O,outcome,[1],inactive
same,AC50,[2],21.3 µM (active)
same,outcome,[3],inactive
same,outcome,[4],inactive
same,outcome,[5],inactive
same,outcome,[6],inactive
same,outcome,[7],inactive
same,outcome,[8],inactive
same,outcome,[9],inactive
same,outcome,[10],inactive
same,outcome,[11],inactive
same,outcome,[12],inactive
same,outcome,[13],inactive
same,outcome,[14],inactive
same,outcome,[15],inactive
same,outcome,[16],inactive
same,outcome,[17],inactive
Cn1c(=O)c2c(ncn2C)n(C)c1=O,outcome,[1],inactive
same,outcome,[2],inactive
same,outcome,[3],inactive
same,outcome,[4],inactive
same,outcome,[5],inactive
same,outcome,[6],inactive
same,outcome,[7],inactive
same,outcome,[8],inactive
same,outcome,[9],inactive
same,outcome,[10],inactive
same,outcome,[11],inactive
same,outcome,[12],inactive
same,outcome,[13],inactive
same,outcome,[14],inactive
same,outcome,[15],inactive
same,outcome,[16],inactive
same,outcome,[17],inactive
CCCCC(CC)COC(=O)c1ccc(C(=O)OCC(CC)CCCC)cc1 (stereo not given),outcome,[1],inactive
same,outcome,[2],inactive
same,outcome,[3],inactive
same,outcome,[18],inactive
same,outcome,[4],inactive
same,outcome,[5],inactive
same,outcome,[6],inactive
same,outcome,[8],inactive
same,outcome,[9],inactive
same,outcome,[11],inactive
same,outcome,[12],inactive
same,outcome,[13],inactive
same,outcome,[14],inactive
same,outcome,[15],inactive
same,outcome,[16],inactive
same,outcome,[19],inactive
same,outcome,[17],inactive
CC1(C)C(=O)N(Br)C(=O)N1Br,outcome,[1],inactive
same,outcome,[2],inactive
same,outcome,[3],inactive
same,outcome,[4],inactive
same,outcome,[5],inactive
same,outcome,[6],inactive
same,outcome,[7],inactive
same,outcome,[8],inactive
same,outcome,[20],inactive
same,outcome,[9],inactive
same,outcome,[10],inactive
same,outcome,[11],inactive
same,outcome,[12],inactive
same,outcome,[13],inactive
same,outcome,[14],inactive
same,outcome,[15],inactive
same,outcome,[16],inactive
same,outcome,[19],inactive
same,outcome,[17],inactive
